Bioassay records: PubChem, Pan Lab, Icahn School of Medicine at Mount Sinai
Many of the other results were omitted from the sample, so hits are more common in it than they were.
RBX1-CUL1 inh – blocks human RBX1-Cullin-1 di-ubiquitin formation; inhibition, % at 10 µM; P62877+Q13616; in vitro K48 di-Ub FRET, acceptor:donor ratio, 45 min; 140,000 tested, 0.6% active; in the data active means inhibition above about 25%
Target sequence (P62877 whole entry, looked up): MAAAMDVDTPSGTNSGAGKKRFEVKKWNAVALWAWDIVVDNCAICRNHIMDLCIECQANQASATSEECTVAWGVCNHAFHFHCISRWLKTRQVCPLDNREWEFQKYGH
Target sequence (Q13616 whole entry, looked up): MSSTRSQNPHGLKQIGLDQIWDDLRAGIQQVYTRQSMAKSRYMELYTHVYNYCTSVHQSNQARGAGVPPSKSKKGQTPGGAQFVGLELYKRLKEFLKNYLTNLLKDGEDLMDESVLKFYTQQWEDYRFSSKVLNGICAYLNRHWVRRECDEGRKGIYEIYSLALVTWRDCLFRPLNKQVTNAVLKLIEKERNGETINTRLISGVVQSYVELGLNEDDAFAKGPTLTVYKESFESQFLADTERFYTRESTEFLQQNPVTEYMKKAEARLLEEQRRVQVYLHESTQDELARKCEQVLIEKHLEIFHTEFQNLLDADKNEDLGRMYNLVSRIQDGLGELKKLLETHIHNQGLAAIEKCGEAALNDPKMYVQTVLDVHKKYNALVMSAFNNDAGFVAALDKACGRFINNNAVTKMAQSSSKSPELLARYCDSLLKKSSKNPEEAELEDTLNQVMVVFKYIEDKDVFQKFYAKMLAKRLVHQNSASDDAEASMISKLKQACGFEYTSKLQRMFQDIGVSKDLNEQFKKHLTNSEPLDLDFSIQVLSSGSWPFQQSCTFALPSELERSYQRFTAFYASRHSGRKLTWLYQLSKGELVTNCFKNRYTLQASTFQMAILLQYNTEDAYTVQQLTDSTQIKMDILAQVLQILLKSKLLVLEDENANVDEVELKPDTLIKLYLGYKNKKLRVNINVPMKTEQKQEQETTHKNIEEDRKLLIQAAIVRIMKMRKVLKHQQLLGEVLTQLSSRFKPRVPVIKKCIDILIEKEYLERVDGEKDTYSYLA
Active calls of the source: *.

SMILES | RBX1-CUL1 inh
CN(C)c1ccc2c(c1)OC(=N)C(C#N)C2c1ccc(Cl)cc1Cl (stereo not drawn) | -3
CCOc1ccc(Oc2cc(Oc3ccc(NC(=O)c4nc5nc(-c6cccs6)cc(C(F)(F)F)n5n4)cc3)cc([N+](=O)[O-])c2)cc1 | 6
O=C(CSc1nnc(Cc2ccccc2)o1)Nc1ccc(Cl)c(Cl)c1 | 92*
Cc1sc2ccc(Br)cc2c1C | -1
Cn1ccnc1Sc1ccc([N+](=O)[O-])c(Sc2nccn2C)n1 | 3
O=C(/C=C/c1ccco1)Nc1cccc(NC(=O)c2ccc(Cl)cc2Cl)c1 | 0
COc1ccc(-n2nnnc2-c2cnc(-c3ccncc3)nc2C(F)(F)F)cc1 | -3
CCS(=O)(=O)N1CCC(C(=O)Nc2ccc(C(F)(F)F)cc2)CC1 | -7
O=S(=O)(c1ccccc1)c1ccc(-c2ccc(Br)cc2)cc1 | -1
O=C1NN(c2ccc(F)c(Cl)c2)C(=O)/C1=C/c1ccc(-c2cccc(Cl)c2)o1 | -8
Cc1cccc(OCC(=O)N/N=C/c2cccn2-c2ccc([N+](=O)[O-])cc2)c1 | -3
N#Cc1c(Nc2cccc(F)c2)sc2c1NC(=O)CC2=O | -2
CSC1=N/C(=C\c2ccc(F)cc2)C(=O)S1 | 7
Cc1ccc(NC(=O)CN2C(=O)S/C(=C\c3cccn3-c3cccc(C(=O)O)c3)C2=O)c(C)c1 | 72*
COc1ccc2c(c1)Cc1sc(NC(=O)c3cccc(Br)c3)nc1-2 | -18
CC(C)C(C(=O)O)N1C(=O)/C(=C\c2ccco2)SC1=S (stereo not drawn) | 102*
CCOc1cc(-c2ccc(O)cc2)cc(=O)c2c(C)oc(C)c12 | -18
COc1ccccc1CCc1nnc(CCC(=O)NCc2cc(F)ccc2C)o1 | -1
CC[n+]1cc(Cl)nc(-c2ccccc2)c1-c1ccccc1 | 39*
CCc1ccc(CCC(=O)NC(C)C)cc1 | 11
CCc1cccc(C)c1-n1c(C)cc(/C=C2\C(=O)NC(=S)N(c3ccccc3F)C2=O)c1C | -8
O=C(COc1ccc2c(c1)CCCC2)NCC(=O)N/N=C/c1ccc(Br)o1 | 11
CN=C1CC=CC=C(C(=O)/C=C/c2c(Cl)cccc2Cl)C1=O | 23
Cc1ccc(OCCCOc2c(Cl)cc(Cl)cc2/C=C2\C(=O)NN(c3ccccc3)C2=O)cc1 | 77*
CC(C)C(C(=O)O)N1C(=O)/C(=C/c2ccc(F)cc2)SC1=S (stereo not drawn) | 15
SMILES | RBX1-CUL1 inh
COc1ccc2cc(-c3[nH]ncc3CN(C)CCc3cnn(C)c3)ccc2c1 | -1
O=C(COC(=O)c1sc2ccccc2c1Cl)Nc1cccc2ccccc12 | 7
Nc1ccnc2ncccc12 | 9
COc1cc(/C=C2\SC(=S)N(Cc3ccccc3)C2=O)ccc1OCC(=O)O | 3
CCOc1ccc(OCC)c(N2C(=O)NC(=O)/C(=C\c3cccs3)C2=O)c1 | -7
CC(=O)Nc1ccc(C2=NN(Cc3ccc(C)cc3C)C(=O)SC2)cc1 | -1
CCOc1cc(C2c3c(n[nH]c3-c3cc(OC)ccc3OC)OC(=N)C2C#N)ccc1O (stereo not drawn) | 4
CN(CC(=O)N1CCSCC1)S(=O)(=O)c1ccc(Br)cc1 | -2
CCOc1cc(-c2ccc(O)c(O)c2)cc(=Nc2ccc(Br)cc2)c2c(C)oc(C)c12 | 50*
CCOc1cc(/C=C2\C(=O)NN(c3ccccc3)C2=O)cc(Br)c1OCc1ccc(C)cc1 | 9
COc1ccc(NC(=O)c2nn(C)c3c2CSc2ccc(C)cc2-3)cc1OC | 6
Cc1ccc(C(=O)c2coc3c2C(=O)C(=O)C(Br)=C3)cc1 | 96*
Cc1ccccc1NC(=O)c1ccccc1[N+](=O)[O-] | 1
COc1cc(NS(=O)(=O)c2ccc(NC(=O)c3ccc(COc4ccc5c(c4)CCC5)o3)cc2)ncn1 | -1
CC(=O)Oc1ccccc1C(=O)Oc1ccccc1 | -5
O=C(CSc1nc2scc(-c3ccco3)c2c(=O)n1-c1ccccc1)Nc1ccc2c(c1)OCCO2 | 3
CC1=NN(c2ccccc2)C(=O)/C1=C/c1ccccc1OCc1ccccc1C | 3
COc1ccc(/C(C)=N\N2CCN(c3ccccc3OC)CC2)cc1 | -9
CCn1ccnc(N2CCOCC2)c1=Nc1ccc(OC)cc1 | -5
COc1cc(/C=C2\C(=O)N(c3ccc(S(N)(=O)=O)cc3)N=C2C)cc(Br)c1OCC(C)C | -4
COCc1noc(-c2ccc(N3CCCCCC3)nc2)n1 | 1
CC(C)c1ccc(OCC(O)CN2C(C)CCCC2C)cc1 (stereo not drawn) | 7
CC(=O)Oc1ccc(OC(C)=O)c2c1C(=O)C=CC2=O | 99*
COC(=O)C(C)N1C(=O)S/C(=C/c2ccc(OC)c(OC)c2OC)C1=O (stereo not drawn) | -7
Cc1oc(-c2ccc(NC(=O)Cc3ccccc3)cc2)nc1CNC(=O)CCC(C)C | -1
SMILES | RBX1-CUL1 inh
C=CCCCC(C(=C)C)S(=O)(=O)c1ccc(C)cc1 (stereo not drawn) | 5
CCc1cccc(C)c1NS(=O)(=O)c1cc2[nH]c(=O)c(=O)[nH]c2cc1C | 44*
CCOC(=O)COc1cc(Br)c(C=C(C#N)C#N)cc1OCC | -6
CCOCC(=O)Nc1ccccc1C(=O)O | 103*
Cc1cc(OCCOc2ccc(Cl)cc2/C=C2\C(=O)NN(c3ccccc3)C2=O)ccc1Cl | 49*
Cc1ccc(C(=O)c2coc3ccc(Br)cc3c2=O)cc1 | 1
Cc1ccc(N2NC(=O)/C(=C/c3ccc(-c4ccccc4F)o3)C2=O)cc1C | -2
Cc1ccccc1N=C1CC=CC=CC1=O | -14
CN=C1CC=CC=C(C(=O)/C=C/c2ccccc2)C1=O | 84*
Fc1ccc(-c2nnc3sc(/C=C/c4ccco4)nn23)cc1 | 95*
CN(C)c1ccc(/C=C\c2ccccc2)cc1 | 4
CN1C(=O)C(=Cc2cc(Br)c(N(C)C)o2)C(=O)N(C)C1=O | 0
CC(C)[C@H](CO)NC(=O)c1cc2ccc1CCc1ccc(cc1)CC2 | 4
COc1ccccc1/C=C1/SC(=S)N(CCCCCC(=O)O)C1=O | 15
COCC(=O)N1CCC(Oc2ccccc2C(=O)N2CCCO2)CC1 | -1
Cc1cc(Cl)ccc1NC(=O)CN1CCC(C)CC1 | 1
CC(=O)C(C(C)=O)C1=CC(=O)C(=O)c2ccccc21 | 103*
CCOC(=O)[C@@H]1Nc2ccc(Br)cc2[C@@H]2C=CC[C@H]12 | 2
Cc1nc(NC(=O)NC(CC(C)C)c2ncnn2C)nn1C (stereo not drawn) | 4
Cc1ccc2nsnc2c1S(=O)(=O)Nc1ccccc1Br | -1
C=CCNc1nc(N)c(C(=O)c2ccc(Br)s2)s1 | 7
COc1ccc(NS(=O)(=O)c2ccc3c(c2)[C@H]2C=CC[C@H]2[C@@H](c2ccc(C(=O)O)cc2)N3)cc1 | 97*
